Screening results (PubChem)
AMA1 RON2 block: inhibitors of Plasmodium falciparum AMA1-RON2 interaction. AlphaScreen AMA1-biotinylated RON2 peptide binding. Potency, µM (titrated, usually from 58.2 µM), for the others: at the highest dose activity change, negative = inhibition, usual class: inhibitors. 360,000 tested, 0.2% active. AID 720542;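 also: 0% = vehicle wells and -100% = peptide control; nearly all actives have a fitted effect of over 45% in size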
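AMA1 (3D7) with his tag at 25 nM final met compounds first, then biotinylated RON2 peptide at 25 nM; detection used donor plus acceptor beads, 10 µg/mL apiece, read by AlphaScreen after 30 min at room temperature.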
Pf growth 96h: inhibits malaria parasite growth, 96 h; P. falciparum luciferase reporter growth, 96 h; Potency, µM (top dose mostly 28.7 µM), for inactives: top-dose activity change, negative = inhibition, usual class: inhibitors; 320,000 tested, 6.9% active; also: % is scaled to controls: 0 for no effect and ±100 for the full control effect
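P. falciparum expressing integrated firefly luciferase, in erythrocytes at 2% hematocrit, 0.05% parasitemia, incubated with compounds 96 h at 37 C, 5% CO2. Growth inhibition read as loss of luminescence; two-generation exposure targets delayed-death apicoplast inhibitors.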
Sm TGR block: inhibitors of Schistosoma mansoni thioredoxin glutathione reductase; Q962Y6; purified TGR, DTNB reduction, TNB absorbance 405 nm; Potency, µM (series often up to 114 µM), inactives show at the highest dose activity change, negative = inhibition, hits mostly inhibitors; 360,000 tested, 3% active; AID 485364; also: % is scaled to controls: 0 for no effect and ±100 for the full control effect; nearly all actives have a fitted effect of over 60% in size
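TGR 20 nM + NADPH 100 uM (dispensed conc.), cpd preinc 15 min RT; start with NADPH (500 uM addition) then DTNB (15 mM addition). Kinetic TNB absorbance, 405 nm filter. Four-parameter Hill fit across titration.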
NS1 inh: influenza NS1 inhibition | 270,000 tested, 0.4% active | AID 2326 | Potency, µM (highest dose often 46.1 µM), without a hit: top-dose activity, positive = more growth; calls by dose curve; also: actives are rising curves; nearly all actives have a fitted effect of over 50% in size
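OD600 was taken as the measure of yeast growth restored by compound in an NS1-expressing S. cerevisiae strain. Cells had been washed out of glucose medium and diluted 1:100 into galactose -URA medium, pH 6.0.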
Pf growth 48h: inhibits P. falciparum growth in the first generation, 48 h. Potency, µM (series often up to 28.7 µM), for the others: at the top dose activity change, negative = inhibition, actives largely listed as inhibitors. 310,000 tested, 5.9% active. AID 504832. P. falciparum luciferase growth in erythrocytes, 48 h; also: % is scaled to controls: 0 for no effect and ±100 for the full control effect
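Parasite viability was followed by luminescence of a genomically integrated firefly luciferase. Cultures held 0.1% parasitemia at 2% hematocrit (final), incubated under 5% CO2 at 37 C.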
The depositor's hits bear a star; ? = inconclusive; · = no result shown; ! = a repeat was not active; [ ] = another dose, or the depositor's remark. Most compounds without a hit are left out; they make up all but 11% or so of the library. Unless noted, calls follow the shape of the dose curve; as a rule, active = well fitted curve in the direction sought with a large enough effect; inconclusive = small, poorly fitted or top-dose-only effect, or another doubt; inactive = no such curve, though single readings can be large; an effect the other way counts as inactive or inconclusive. Potency is read from the fitted curve at half-maximal effect.

SMILES	AMA1 RON2 block	Pf growth 96h	Sm TGR block	NS1 inh	Pf growth 48h
COc1ccc(N2CCOCC2)c(NC(=O)c2cccc3ccccc23)c1	-10%	7%	0%	-107%	3.7µM*
Cc1ccc(S(=O)(=O)CCC(=O)Nc2nc(-c3ccccn3)cs2)cc1	97%	10µM*	-17%	·	13µM*
CCCCN(C)C(=O)CN1C(=O)CCn2nc(-c3cn(C)c4ccccc34)cc21	·	·	-3%	·	·
Cn1c(=O)c2c(ncn2CCN(CCO)Cc2ccccc2)n(C)c1=O	-12%	7.4µM*	45µM*	10%	7%
CC(=O)c1ccc(C(=O)N(Cc2cccnc2)c2nc3c(Cl)cccc3s2)cc1	·	·	-2%	·	·
CCOc1ccc(C(=O)Nc2cc3c(cc2N2CCCC2)n(CC)c(=O)n3CC)cc1OCC	0%	12µM*	?	-4%	?
Cc1ccc(NC(=O)c2cc3ccccc3cc2O)cc1	2%	?	-3%	-31%	?
CCN1C(=O)/C(=C/c2nc3ccccc3c(=O)n2-c2ccc(C)cc2)c2ccccc21	-22%	?	4%	8%	?
CCOC(=O)c1ccccc1NC(=O)c1cn(-c2ccc(OC)cc2)c(=O)c2ccccc12	-5%	2.9µM*	1%	-4%	?
C=CCOc1ccc(/C(O)=C2\C(=O)C(=O)N(CCN(C)C)C2c2cccs2)cc1 (stereo not given)	5%	26%	?	11%	19%
O=C(Nc1nc(-c2ccccc2)cs1)c1cccnc1	14%	·	-1%	3%	-30%
COc1ccc(OC)c(C2C3CN(C(C)C)CC=C3C(C#N)=C(N)C2(C#N)C#N)c1 (stereo not given)	-5%	?	?	-2%	?
O=C(NCCN1CCOCC1)c1cc(-c2cccs2)on1	6%	9.3µM*	-10%	3%	62%
N#Cc1ccc(OCC(=O)Nc2nc(-c3cccnc3)cs2)cc1	-7%	?	-20%	·	12µM*
COc1ccc(NC(=O)[C@@H](NC(=O)N2C[C@H]3C[C@@H](C2)c2cccc(=O)n2C3)C(C)C)cc1OC	8%	-1%	6%	-5%	35%
Cc1ccc(NC(=O)Nc2cn(C)c(=O)c3ccccc23)c(Cl)c1	·	·	4%	·	·
COc1cccc(CN2CCNC(=O)C2CC(=O)N(C)C2CCCCC2)c1 (stereo not given)	-2%	?	45µM*	0%	-18%
COc1ccc(N2CCN(c3ncnc4c3[nH]c3ccccc34)CC2)cc1	-4%	?	1%	6%	?
CCOc1ccccc1-n1nnnc1SCC(=O)Nc1cc(C)on1	-8%	3%	5%	-9%	?
CCN1C(=O)/C(=C\c2nc3ccccc3c(=O)n2-c2ccccc2)c2ccccc21	0%	-2%	1%	-12%	10µM*
CCN1CCN(C(=O)CN(CC)S(=O)(=O)c2ccc3ccccc3c2)CC1	-1%	?	-15%	12%	-4%
CCCn1c(NC(=O)C2CCN(S(=O)(=O)c3cccs3)CC2)nc2ccccc21	96%	71%	5%	-74%	10µM*
Cc1ccc(C(=O)N(CC(C)C)c2c(N)n(Cc3ccccc3)c(=O)[nH]c2=O)o1	-14%	9%	-13%	·	32%
CC(C)(C)c1ccc(C(=O)N/C(=C\c2ccco2)C(=O)Nc2ccccc2C(=O)O)cc1	0%	12%	40µM*	?	13%
Cc1ccc(C2=Nc3ccccc3N(C(=O)c3ccccc3)C(C)C2)cc1 (stereo not given)	-11%	12µM*	-4%	-31%	?
SMILES	AMA1 RON2 block	Pf growth 96h	Sm TGR block	NS1 inh	Pf growth 48h
CCn1c(=O)cc(SCC(=O)NCCCN2CCN(c3ccccc3F)CC2)c2ccccc21	0%	?	-10%	3%	12µM*
COc1ccc(C(=O)Nc2cc(OC)cc3cccnc23)cc1	10%	27%	-6%	-11%	35%
O=C(Cc1ccc(Cl)cc1)NCC(=O)N1CCCCC1	5%	-2%	10%	1%	31%
Fc1ccc(-c2csc3ncnc(N4CCN(Cc5ccccc5)CC4)c23)cc1	6%	9.3µM*	-20%	5%	?
NCCSC1CC(=O)N(Cc2ccc(F)cc2)C1=O (stereo not given)	-8%	?	7.9µM*	·	-8%[5.75 µM]
CC(=Nc1ccccc1)C1=C(O)CCCC1=O	11%	12µM*	-4%	4%	2%
Cc1ccc(-c2nsc(NC(=O)c3oc4cc(C)c(Cl)cc4c3C)n2)cc1	·	·	4%	·	·
COc1cc(/C=C(\C#N)C(=O)Nc2cccc3ncccc23)ccc1O	·	16%	·	12%	0%
O=C(C1CC1)N1CCc2cc(Br)cc(S(=O)(=O)NCCCN3CCCCC3)c21	-1%	0%	-5%	14%	-7%
COc1cc2[nH]c(=O)n(CCCCCC(=O)N3CCN(c4ccc(Cl)cc4)CC3)c(=O)c2cc1OC	·	·	-3%	·	·
O=[N+]([O-])c1ccc2c3n([n+]([O-])c2c1)CCN=C3c1ccc(Cl)cc1	20%	?	?	·	12µM*
CC(C)CC(NC(N)=O)C(=O)OCC(=O)Nc1ccc(OC(F)F)cc1 (stereo not given)	-2%	30%	4%	·	17%
CCCc1[nH][nH]c(=O)c1C(c1ccccc1)C(C#N)C#N (stereo not given)	2%	15%	2.5µM*	-7%	5%
CCOC(=O)c1[nH]c(C)c(CN(Cc2ccco2)C(=O)C(F)(F)F)c1C	5%	1%	-9%	-12%	10µM*
COc1ccc(N(CC(=O)Nc2ccc(C(C)C)cc2)S(=O)(=O)c2c(C)noc2C)cc1	10%	8%	8%	3%	?
CCCNC(=O)COC(=O)/C=C/c1ccc(C)o1	-11%	31%	40µM*	·	12%
Cc1nnc(N/N=C/c2cccc(OCc3ccc(Cl)c(Cl)c3)c2)n1N	39%	?	0%	-11%	13µM*
CC(=O)Nc1ccc(C=NNc2ccc([N+](=O)[O-])cn2)cc1	-1%	·	·	·	·
CCCc1[nH][nH]c(=O)c1C(c1ccc(Br)cc1)C(C#N)C#N (stereo not given)	5%	-2%	?	-16%	-1%
COc1cccc(N/C(SCc2ccccc2Cl)=C(/C#N)C(=O)NCc2cccs2)c1	?	?	-14%	2%	10µM*
CC(C)COC(=O)N1CCCCC1c1cc(C(=O)NCc2ccccc2)no1 (stereo not given)	5%	·	·	·	·
CCCn1c(NC(=O)c2ccccc2)nc2ccccc21	29%	54%	-17%	-113%	?
CSc1nsc(/C=C/Nc2cccc(Cl)c2)c1C#N	3%	?	-4%	15%	?
CN1OC[C@@H]2CN(Cc3ccc(Cl)cc3)[C@H](c3ccc(N4CCCCC4)cc3)C[C@@H]21	16µM*	·	·	·	·
CN1c2cccc3cccc(c23)N(C)C1c1cccs1	-1%	?	-28%	?	?
CCOC(=O)N1CCN(c2cc(=O)n(C3CCCCC3)c(=O)[nH]2)CC1	13%	?	10%	2%	-6%
